# MARV entry inh – inhibitors of Marburg virus binding or cell entry; Marburg virus pseudotyped entry inhibition, cell reporter; Potency, µM (titrated, usually from 37.8 µM), for inactives: at the top dose activity change, negative = inhibition, actives largely listed as inhibitors; 1.8% of 300,000 active; AID 540276; calls by dose curve; tested in HEK293 cells
# Lassa entry inh – blocks Lassa virus binding to or entry into cells; Lassa virus pseudotype entry inhibition, cell reporter; 1.2% of 300,000 active; Potency, µM (doses to about 37.9 µM), for inactives: at the top dose activity change, negative = inhibition, hits mostly inhibitors; calls by dose curve; tested in HEK293 cells; note: nearly all actives have a fitted effect of over 50% in size
# AmpC no deterg – inhibitors of E. coli AmpC beta-lactamase without detergent | AmpC nitrocefin hydrolysis, absorbance 480 nm, 0.0001% Triton | Potency, µM (titrated, usually from 57.1 µM), for inactives: at the top dose activity change, negative = inhibition, usual class: inhibitors | P00811 | 0.52% of 330,000 active | AID 485341;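 note: plate controls were no compound for no effect and no enzyme for full effect; nearly all actives have a fitted effect of over 20% in size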
# Target sequence (P00811 whole entry, looked up): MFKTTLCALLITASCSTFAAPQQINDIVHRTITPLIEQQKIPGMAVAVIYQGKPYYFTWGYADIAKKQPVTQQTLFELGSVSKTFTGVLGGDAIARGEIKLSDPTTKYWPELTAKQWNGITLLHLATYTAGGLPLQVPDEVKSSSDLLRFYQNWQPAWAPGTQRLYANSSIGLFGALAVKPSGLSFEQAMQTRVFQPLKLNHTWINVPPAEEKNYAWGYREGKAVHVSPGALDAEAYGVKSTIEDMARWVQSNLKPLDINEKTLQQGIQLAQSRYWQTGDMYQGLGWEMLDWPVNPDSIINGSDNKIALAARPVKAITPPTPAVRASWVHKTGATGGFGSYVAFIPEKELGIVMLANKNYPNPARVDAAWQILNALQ
#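 20 mM phosphate pH 7.0 + 0.01% (detergent screen) or 0.0001% Triton X-100; 5.3 nM AmpC reagent; cpd preinc 15 min RT; nitrocefin (800 uM stock) to start; A480 q20 s × 4 min; Activity was normalised to no-enzyme and no-compound control wells.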
# AMA1-RON2 inh – disrupts binding of P. falciparum AMA1 to RON2; AlphaScreen AMA1-biotinylated RON2 peptide binding; Potency, µM (top dose mostly 58.2 µM), without a hit: at the top dose activity change, negative = inhibition, hits mostly inhibitors; 0.2% of 360,000 active; AID 720542;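 note: 0% = vehicle wells and -100% = peptide control; nearly all actives have a fitted effect of over 45% in size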
#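 AMA1 (3D7) with his tag at 25 nM final met compounds first, then biotinylated RON2 peptide at 25 nM; detection used donor plus acceptor beads, 10 µg/mL apiece, read by AlphaScreen after 30 min at room temperature.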
# AmpC inh detg – blocks E. coli AmpC beta-lactamase in detergent assay; P00811; AmpC hydrolysis of nitrocefin, absorbance 480 nm, 0.01% Triton; Potency, µM (top dose mostly 114 µM), inactives show at the highest dose activity change, negative = inhibition, hits mostly inhibitors; 0.041% of 370,000 active; AID 485294;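 note: 0% = no-compound wells and -100% = no-enzyme wells; nearly all actives have a fitted effect of over 25% in size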
#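 AmpC (5.3 nM in the dispensed reagent) in 20 mM phosphate pH 7.0 with 0.01% (detergent screen) or 0.0001% Triton X-100 was preincubated with compounds for 15 min at room temperature. Nitrocefin was then added from an 800 uM solution, and hydrolysis was followed at 480 nm.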
# * hit, by the source's call; ? = inconclusive; . = no result given; [ ] = dose if it differs, or a comment. This is a sample that favours compounds with a hit; in the whole collection about 2.3% have one here. Unless noted, calls come from the whole dose curve; as a rule, active = well fitted curve in the direction sought with a large enough effect; inconclusive = small, poorly fitted or top-dose-only effect, or another doubt; inactive = no such curve, though single readings can be large; an effect the other way counts as inactive or inconclusive. Unless noted, % is set by controls: 0 for no effect and ±100 for the full control effect; potency is the fitted concentration of half-maximal effect.
SMILES,MARV entry inh,Lassa entry inh,AmpC no deterg,AMA1-RON2 inh,AmpC inh detg
CC(C)c1ccc2c(c1)C(N1CCN(C)CC1)Cc1cccnc1S2 (configuration not stated),11µM*,-10%[46.1 µM],.,-16%,.
CCc1nc2ccc(C(=O)NCc3ccccc3OC)cn2c1N(C)Cc1ccc(N(C)C)cc1,.,.,.,14µM*,.
O=C(OCCN1C(=O)c2cccc3c(N4CCOCC4)ccc(c23)C1=O)c1ccc(Cl)cc1Cl,?,?,-27%,104%[11.6 µM],2%
COc1cccc(C(c2sc3nc(-c4ccco4)nn3c2O)N2CCOCC2)c1 (configuration not stated),.,9%[46.1 µM],.,.,2%
O=C1[C@H]2[C@H]3[C@H](O)[C@H](O)C/C(=N\OC[C@@H](O)COCc4ccco4)[C@H]3CC[C@H]2C(=O)N1Cc1ccccc1,-4%[14.2 µM],.,.,.,.
COc1ccccc1/C=N/NC(=O)c1ccc(NC(=O)c2cccc([N+](=O)[O-])c2)cc1,.,.,-40%,.,16%
O=C(Cn1ncc(Cl)c(Cl)c1=O)c1ccc2c(c1)OCCO2,?,13µM*,-27%,10%,.
Cc1ccc(-c2nnc3c(C(F)(F)F)nc4ccccc4n23)cc1,-6%,-3%,0.14µM*,-2%,?
CCCOC(=O)c1ccc(NC(=O)c2c(Cl)ccc(Cl)c2OC)cc1,?,?,28µM*,14%,-7%
CSC1=C(C#N)[C@H](C)CC(=O)N1,-17%,.,.,.,.
COc1ccc(OCc2cccc(C(=O)Nc3ccc(CN4CCCCC4)cc3)c2)cc1,?,?,44%,?,?
COc1cc2c(=O)c(C(=O)c3ccc(C)c(C)c3)cn(Cc3ccccc3F)c2cc1OC,?,?,.,.,9%
COC(=O)c1sccc1S(=O)(=O)N(CC(=O)Nc1c(C)cccc1C)c1ccc(C)c(C)c1,.,?,.,.,21%
N#Cc1cc(C(=O)c2cc(Cl)ccc2O)cn(-c2ccccc2)c1=O,-17%,-4%,-37%,-14%,-15%
Cc1cc(C(=O)N/N=C/c2cc(N=Nc3ccccc3)ccc2O)n[nH]1,0.5µM*,11µM*,-12%,-19%,-11%
COc1cccc(-c2ccc3c(N)c(C(=O)NCc4ccc(Cl)cc4)sc3n2)c1,-14%[46.1 µM],7.9µM*,.,.,5%
Cc1ccc(CSc2sc(C(=O)c3ccccc3)c(N)c2C#N)cc1,-30%[46.1 µM],?,10µM*,6%,0%
COC(=O)N/N=C/c1cc(N=Nc2ccccc2)ccc1O,2%[46.1 µM],-2%,21%,71%,-1%
COc1ccc(C(=O)Nc2cc(C)c3c(=O)oc4ccccc4c3n2)cc1,.,.,8.9µM*,0%,?
Cc1ccc(C2C=C(c3ccccc3OC(F)F)Nc3ncnn32)cc1 (configuration not stated),-15%,-5%,15%,21%,2%
O=C(CC12CC3CC(CC(C3)C1)C2)N/N=C/c1ccc([N+](=O)[O-])o1,?,16µM*,-27%,38%,?
O=C(OCCN1C(=O)c2cccc3c(N4CCOCC4)ccc(c23)C1=O)c1ccccc1Cl,7.1µM*,?,47%,31%[11.6 µM],-5%
CCCC1=C/C(=C/c2ccc(-c3ccccc3OC)o2)C(=O)O1,18%,4%,32µM*,-16%,?
O=C(Cn1c(=O)n(Cc2nc(-c3ccccc3)no2)c(=O)c2cc3c(cc21)OCO3)Nc1ccc(Cl)cc1,.,17%[46.1 µM],.,.,27%
COc1cc([N+](=O)[O-])cc(/C=N/NC(=O)c2ccc(NC(=O)c3ccc(C)cc3)cc2)c1O,1.1µM*,?,-26%,17%,3%
SMILES,MARV entry inh,Lassa entry inh,AmpC no deterg,AMA1-RON2 inh,AmpC inh detg
O=C(CN1CCOCC1)Nc1ccccc1Sc1ccccc1,16%[46.1 µM],17%[46.1 µM],66%,20%,-10%
Cc1nn(CC(=O)NCCc2ccccc2)c(=O)c2ccccc12,1%,0%,-7%,-11%,-19%
O=C1CC(c2ccc(F)cc2)Cc2nc(N3CCN(c4ccccc4)CC3)ncc21 (configuration not stated),15%,-1%,-36%,-2%,?
Cc1cccc(-c2noc(-c3cc(C(C)C)[nH]n3)n2)c1,.,14%[46.1 µM],.,.,4%
COc1cccc(NC(=O)C(=O)NCC(c2cccnc2)N2CCN(c3ccccc3)CC2)c1 (configuration not stated),.,11µM*,.,.,-2%
N#Cc1c(-c2ccccc2)no[n+]1[O-],11µM*,.,.,.,.
COc1ccc(CN(CCC(c2ccccc2)c2ccco2)C(=O)c2ccco2)cc1 (configuration not stated),10µM*,?,-39%,-16%,?
CC1(C)CC(=O)c2cc(-c3nc(-c4ccc(Cl)cc4)cs3)c(=O)n(-c3cccc(F)c3)c2C1,-7%[46.1 µM],17%[46.1 µM],.,.,-8%
O=C(CN1CCCCCCC1)N/N=C/c1ccc([N+](=O)[O-])o1,?,?,-35%,10µM*,0%
Cc1ccc(O[C@@H]2[C@H](O)CO[C@H]2C=CC#Cc2ccc(C(C)(C)C)cc2)cc1,-35%[14.2 µM],?,.,.,.
COc1ccc(NC(=O)c2cccc(Oc3ccc([N+](=O)[O-])cc3Cl)c2)cc1,?,?,2.5µM*,?,?
COc1ccc(C2=NN(CC(=O)NCCc3ccccc3)C(=O)CC2)cc1,.,0%[46.1 µM],.,.,2%
Cc1ccc(C)c2c1c1ccccc1n2C,7%[46.1 µM],-1%,-38%,-5%,-2%
Cc1ccc(N)c(C(=O)c2ccc(Br)cc2)c1,?,7%[46.1 µM],-3%,16µM*,3%
C=CCNC(=O)c1ccc2nc(Cc3ccc(OC)cc3)oc2c1,?,5.6µM*,.,-7%,.
Nc1ccccc1Nc1ccc([N+](=O)[O-])cc1[N+](=O)[O-],?,-9%,-15%,?,?
Cc1ccc(-c2nn(C)c(=O)c3ccccc23)cc1CNC(=O)c1ccccc1,?,11µM*,19%,-4%,-3%
CCC(=O)N1CCc2cc(Br)cc(S(=O)(=O)NC3CCN(Cc4ccccc4)CC3)c21,?,2.2µM*,85%,-3%,-9%
O=C(Cc1ccc([N+](=O)[O-])cc1)N/N=C/c1ccc([N+](=O)[O-])o1,.,.,-46%,10%,-7%
N[C@@H](CCC(=O)N[C@@H](CSN=O)C(=O)NCC(=O)O)C(=O)O,.,.,-12%,92%,-16%
c1ccc(C(NCCNC(c2ccccc2)c2ccccc2)c2ccccc2)cc1,8.2µM*,?,-15%,-5%,4%
Cc1ccn2c(c1)nc(=O)c1cc(S(=O)(=O)N3CCC(C)CC3)c(Cl)cc12,-12%[46.1 µM],20%[46.1 µM],.,.,2%
CCCCCCCC(=O)N/N=C/c1ccc([N+](=O)[O-])o1,.,.,-15%,-9%,2%
CCCN(CCC)C(=O)CSc1nc2n[nH]c(C)c2c(=N)n1-c1ccc(OCC)cc1,?,11µM*,246%,3%,15%
CC1CC(C)CN(c2ncc3c(n2)CC(c2ccccc2Cl)CC3=O)C1 (configuration not stated),?,10µM*,-22%,-4%,2%
CN1CCN(Cc2ccccc2Sc2ccccc2)CC1,?,?,66%,6%,1%
NC(=O)c1ccc(NC(=O)C2CCN(S(=O)(=O)Cc3ccccc3)CC2)cc1,-2%[46.1 µM],-6%[46.1 µM],.,.,23%
